Shown is part of a subset that was picked to be rich in hits.
Dicer inh: inhibitors of Dicer pre-microRNA processing, primary screen, biochemical, cat-ELCCA, chemiluminescence; AID 1347074, 2019; Endoribonuclease Dicer (Homo sapiens), Q9UPY3; cat-ELCCA pre-miR-21 Dicer processing; hits give high values; hit rate 6% among 47,000; z-score at 25 µM; in the data active means z-score above about 3, passing the limit was not always enough;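 further: plate controls were vehicle for no effect and no enzyme for full effect; higher signal means more uncleaved substrate so more Dicer inhibition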
Numbers without * were called inactive.

SMILES	Dicer inh
CC(C)(C)OC(=O)NCCNC(=S)NCc1ccccc1	-0.79
C/C(N)=N/S(=O)(=O)c1cc(Cl)c(Oc2ccc([N+](=O)[O-])cc2)c(Cl)c1	-0.39
O=C(Nc1ccc(Cl)cc1)N1CCOC1c1cccs1 (configuration not stated)	4.2*
COc1ccc(N2C(=O)CC(Nc3ccc(N4CCCCC4)cc3)C2=O)cc1 (configuration not stated)	-0.3
COc1ccc(Br)cc1C1C(C(=O)OC(C)C)=C(C)Nc2nnnn21 (configuration not stated)	0.84
Cc1ccc(-n2c(C)ccc2C)nc1	1.4
N#Cc1cccc(CSc2nccc(=O)[nH]2)c1	-3.3
COC(=O)c1cc(OC)cc(OC)c1C1C(C#N)=C(C)NC2=C1C(=O)CC(C)(C)C2 (configuration not stated)	0.81
CCOc1ccc(N2C(=O)CC(Sc3nc(C)c(CC)c(C)c3C#N)C2=O)cc1 (configuration not stated)	3.4*
CCn1cc(-c2ccc3ccccc3n2)c(=S)c2ccccc21	-0.83
CSc1ccc(C2C3=C(CC(C)(C)CC3=O)Nc3cc4c(cc32)OCO4)cc1 (configuration not stated)	5.1*
C=CCn1c(=S)sc2c(N(Cc3ccccc3)Cc3ccccc3)ncnc21	-0.95
CCOc1cc(C2Nc3ccccc3-c3nnc(SC)nc3O2)ccc1O (configuration not stated)	5*
CCSCCOC(=O)C1=C(C)NC2=C(C(=O)CCC2)C1c1ccccc1OC(C)C (configuration not stated)	1.1
Cc1c(S(=O)(=O)c2ccccn2)c(N)n(Cc2ccc(C(F)(F)F)cc2)c1C	-2.1
CSc1nnc2c(n1)OC(c1ccc(OCC(=O)O)cc1)Nc1ccccc1-2 (configuration not stated)	0.76
Cc1ccn2c(=O)c(NC(=O)c3ccccc3)cnc2c1	-0.05
COC(=O)/C=C(/Sc1cc(C)c(Cl)cc1C)C(=O)OC	-6.9
CC(NCc1ccccc1)c1ccco1 (configuration not stated)	-0.68
CSc1ccc(/C=C/c2nc3n(n2)C=COc2ccccc2-3)cc1	1.1
O=C(COc1ccccc1)NC1CCSC1=O (configuration not stated)	3.4*
N#Cc1c(Cl)cccc1Oc1ccc(S(=O)(=O)Nc2ccccc2C(=O)NCC2CC2)cc1	0.88
COc1ccccc1-c1nc(-c2ccc(Cl)cc2)no1	0.09
COc1ccc(-c2cnc(NCc3ccc(Cl)cc3)n2C)cc1	-0.45
CN(C)/C=N/c1nnc(Sc2ncccc2[N+](=O)[O-])s1	0.07
SMILES	Dicer inh
COc1ccc(NS(=O)(=O)c2ccc(S(=O)(=O)c3ncc(C(F)(F)F)cc3Cl)s2)cc1	-1.1
Cc1cc(S(=O)(=O)Cc2cccc(F)c2)c(Cl)cc1Cl	-0.67
CC(C)(C)c1ccc(C(=O)/C=C2\NC(=O)CS2)cc1	-2.3
Cc1cc(C)n(-c2nc3c(c(=O)[nH]c(=O)n3C)n2CCOc2ccccc2)n1	0.49
CCn1cc(CNC(=O)c2cc3n(n2)C(C(F)(F)F)CC(c2ccco2)N3)c(C)n1 (configuration not stated)	1.1
O=C(Cn1c(NCCO)nc2ccccc21)c1ccc(Cl)cc1	1.8
CCOC(=O)C(NC(C)=O)(NC1CCCCC1)C(F)(F)F (configuration not stated)	0.24
Cc1cc(NC(=S)NN)ccc1Br	4.1*
CC1(C)CC(=O)C2=C(C1)NC(=O)CC2C(=O)Nc1ccc(F)cc1 (configuration not stated)	-3.3
CCOC(=O)c1c(NC(=O)Nc2cc(OC)ccc2Cl)sc2c1CCN(C)C2	3.4*
Cc1cc(C)c(NC(=S)NN)c(C)c1	1.8
C/C(=N\NC(=S)NCC(C)(C)C)c1cc(F)ccc1O	0.16
NC(=O)Cn1cc(C(=O)c2ccco2)c2ccccc21	-0.25
NS(=O)(=O)c1ccc(Oc2c(Cl)cccc2Cl)c([N+](=O)[O-])c1	-1.2
Cc1ccc(CC2CC(=O)N(Cc3ccco3)C2=O)cc1 (configuration not stated)	3.6*
O=C1/C(=C/c2ccccc2)CCCC1CN1CCOCC1 (configuration not stated)	-0.96
Cc1cc(Cl)ccc1N=C(C#N)C1=C(O)c2ccccc2C1=O	4.8*
CCOc1ccccc1N1CCN(S(=O)(=O)c2ccc(Br)cc2)CC1	1.2
COc1cc2c(cc1OC)CN(C(=O)CSc1nnc3ccccn13)CC2	-0.05
CC1=C(C(=O)OC2CCCCC2)C(c2coc3ccc(C)cc3c2=O)C2=C(CCCC2=O)N1 (configuration not stated)	3.2*
O=S(=O)(c1ccccc1)N1CCN(Cc2ccc3c(c2)OCO3)CC1	8
Cc1c(C[C@H](N)C(=O)O)sc2ccccc12	-0.63
Cc1ccc(Cl)cc1N1CC(O)=C(c2nc3ccccc3c(=O)[nH]2)C1=N	-1.7
COc1cccc(C2C(C(=O)OCC3CCCO3)=C(C)NC3=C2C(=O)CC(C)(C)C3)c1OC (configuration not stated)	5.4*
COc1ccc2c(c1)-c1c(sn(-c3cc(C)ccc3O)c1=S)C(C)(C)N2	1.9
CC(=O)NN(C)c1ccc(C(F)(F)F)cc1NC(=S)Nc1cc(Cl)ccc1Cl	-0.52
CCN(CC)CC(O)Cn1ccc2ccccc21 (configuration not stated)	-0.44
O=C(N=S1CCC2(C1)OCCO2)c1cc(C(F)(F)F)cc(C(F)(F)F)c1 (configuration not stated)	1.4
